The structures appear in SMILES notation. Inconclusive results are not listed. A number with no mark means an inactive call. Calls of active or inactive are those of the source. Calls come from the whole dose curve; as a rule, active = well fitted cell-killing curve with a large enough effect; inconclusive = small, poorly fitted or top-dose-only effect; inactive = flat fitted curve, though single readings scatter.
Potency is the fitted concentration of half-maximal effect.

A short description of this test: Cell Viability - LYMP2-024 (AID 988). Note: nearly all actives have a fitted effect of over 60% in size. The following applies: LYMP2-024 lymphoblastoid cell viability; series mostly up to 92.2 µM; activity change, negative = cytotoxicity: at the top concentration. The source says:
NIH Chemical Genomics Center [NCGC]
NIH Molecular Libraries Screening Centers Network [MLSCN]
National Institutes of Environmental Health Sciences [NIEHS]
National Toxicology Program [NTP]
We have developed a 1536-well cell-based assay for quantitative high throughput screening (qHTS) against a number of cell lines to determine in vitro cytotoxicity of small molecules. This particular assay uses a human lymphoblastoid cell line (LYMP2-024) purchased from Coriell Institute for Medical Research.
NCGC Assay Protocol Summary:
The CellTiter-Glo luminescent cell viability assay (Promega) is a homogeneous method to measure the number of viable cells in culture. The end point readout of this assay is based on quantitation of intracellular ATP, an indicator of metabolic activity, using the luciferase reaction. Luciferase catalyzes the oxidation of beetle Luciferin to oxyluciferin and light in the presence of ATP. The luminescent signal is proportional to amount of ATP present.
Using the CellTiter-Glo luminescent cell viability assay, the amount of cellular ATP was measured in the lymphoblastoid cell line with complete culture medium following compound treatment for 24 hours. The assay was performed in opaque white Kalypsys 1536-well plates. In the screen, tetraoctylammonium bromide was used as positive control. Library compounds were measured for their ability to cause acute toxicity in the cell line, as reflected by a decrease in intracellular ATP levels, in a concentration-dependent manner. […] AC50 values were determined from concentration-response data modeled with the standard Hill equation.
qHTS protocol for CellTiter Glo lymphoblastoid cellular assay
[Step] [Parameter] [Value] [Description]
1. Reagent; 5 uL; 2500 lymphoblastoid cells/well
2. Time; 5 hr; 37 C incubation
4. Controls; 23 nL; Tetraoctylammonium bromide 6.4pM to 92 uM
5. Time; 24 hr; 37 C incubation
6. Reagent; 5 uL; CellTiter Glo reagent
7. Time; 30 min; Room Temperature
8. Detection; Luminescence; Viewlux plate reader
Keywords: cell viability, cytotoxicity, lymphoblastoid cell line, luminescence, NTPHTS, NTPHTS_NCGC, NIEHS, DSSTox, MLSMR, MLSCN, NIH Roadmap, qHTS, NCGC
Consider `Cc1ccnc2c1NC(=O)c1cccnc1N2C1CC1`, for which the “activity change, negative = cytotoxicity” value was -18.2%.
On to `CCc1cc(C(N)=S)ccn1`, for which the “activity change, negative = cytotoxicity” value was 2.3%.
On the same count and under the same terms, the same measure for `Cc1noc(NS(=O)(=O)c2ccc(N)cc2)c1C`: 0.304%.
On the same count and under the same terms, with `C[C@]12C=CC(=O)C=C1CC[C@@H]1[C@@H]2C(=O)C[C@@]2(C)[C@H]1CC[C@]2(O)C(=O)CO` the figure was 0.41%; with `CC1=NN(c2ccccc2)C(=O)C1`, -12.8%; with `Cc1nnc(NS(=O)(=O)c2ccc(N)cc2)s1`, 1.25%.
The same measure, in the same setting: with `Cc1ncc([N+](=O)[O-])n1CCO` the figure was -11.1%; with `Cc1cc(NS(=O)(=O)c2ccc(N)cc2)no1`, -14.4%.
As to `COc1ccc2cc3[n+](cc2c1OC)CCc1cc2c(cc1-3)OCO2`, the Potency is 39.8 µM (active).
In the case of `O=C(N[C@H](CO)[C@H](O)c1ccc([N+](=O)[O-])cc1)C(Cl)Cl`, the “activity change, negative = cytotoxicity” value was -6.82%.
On to `NC(N)=NC(N)=NCCc1ccccc1`, for which the “activity change, negative = cytotoxicity” value is -18.2%.
Still for that read-out and setting: with `O=C(O)c1cc(=O)[nH]c(=O)[nH]1` the figure was -3.04%.
For `CC[C@H](C)C(=O)O[C@H]1C[C@@H](C)C=C2C=C[C@H](C)[C@H](CC[C@@H]3C[C@@H](O)CC(=O)O3)[C@H]21`, the “activity change, negative = cytotoxicity” value is -23%.
For `CN(C)c1ccc(C(=C2C=CC(=[N+](C)C)C=C2)c2ccc(N(C)C)cc2)cc1`, the Potency is 2 µM (active).
As for `NNC(=O)c1ccncc1`, the “activity change, negative = cytotoxicity” value is 4.78%.
